Experimental data taken from PubChem BioAssay AID1159580 (chemical genetic matrix, 2015).
Hit rate of the full screen: of about 5,500 compounds, about 2,000 (36%) were called active. Inconclusive results (about 18%) are left out. No stated cut-off is given here; in the data, active means normalized growth mostly below about 0.91 (no sharp cut-off); inconclusive means no clear call, values can overlap the other calls; inactive means mostly above about 0.92. This is one part of the list.

Assay: chemical genetic growth profiling, strain panel (AID 1159580);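 further: tested at 20 µM; growth read once vehicle control cultures reached saturation at 30 °C; 1 = growth at the plate median or of vehicle wells; lower values mean less growth of the strain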
Details: S. cerevisiae deletion strains, growth OD

Measured: normalized growth

COc1cc([C@@H]2c3cc4c(cc3[C@@H](O)C3COC(=O)C32)OCO4)cc(OC)c1O (stereo not given in full)
inactive: locus YAL021C, strain ccr4, active compounds read low 0.971 | locus YAL026C, strain drs2, active compounds read low 0.982 | locus YAL030W, strain snc1, active compounds read low 0.986 | locus YBL061C, strain skt5, active compounds read low 0.988 | locus YBR009C, strain hhf1, active compounds read low 0.988 | locus YBR023C, strain chs3, active compounds read low 1 | locus YBR171W, strain sec66, active compounds read low 0.996 | locus YBR231C, strain swc5, active compounds read low 1 | locus YBR279W, strain paf1, active compounds read low 0.997 | locus YCL011C, strain gbp2, active compounds read low 0.988 | locus YCL016C, strain dcc1, active compounds read low 0.981 | locus YCL061C, strain MRC1, active compounds read low 0.978 | locus YCL069W, strain vba3, active compounds read low 0.985 | locus YCR088W, strain abp1, active compounds read low 0.988 | locus YDL005C, strain med2, active compounds read low 0.979 | locus YDL040C, strain nat1, active compounds read low 0.981 | locus YDR001C, strain nth1, active compounds read low 0.977 | locus YDR069C, strain doa4, active compounds read low 0.988 | locus YDR137W, strain rgp1, active compounds read low 1 | locus YDR159W, strain sac3, active compounds read low 0.994 | locus YDR195W, strain ref2 0.944 | locus YDR297W, strain sur2, active compounds read low 0.989 | locus YDR334W, strain swr1, active compounds read low 0.977 | locus YDR335W, strain msn5, active compounds read low 0.985 | locus YDR392W, strain spt3, active compounds read low 1.01 | locus YEL003W, strain gim4, active compounds read low 0.997 | locus YEL037C, strain rad23, active compounds read low 0.981 | locus YEL061C, strain CIN8 (second series), active compounds read low 0.991 | locus YER015W, strain faa2, active compounds read low 0.993 | locus YER016W, strain bim1, active compounds read low 0.987 | locus YER111C, strain swi4, active compounds read low 0.981 | locus YER155C, strain BEM2 (second series), active compounds read low 1.01 | locus YFR010W, strain ubp6, active compounds read low 0.973 | locus YGL167C, strain pmr1, active compounds read low 0.975 | locus YGL173C, strain kem1, active compounds read low 0.992 | locus YGL227W, strain vid30, active compounds read low 0.995 | locus YGL240W, strain doc1, active compounds read low 1.01 | locus YGL253W, strain hxk2, active compounds read low 0.934 | locus YHR013C, strain ard1, active compounds read low 0.964 | locus YHR027C, strain rpn1, active compounds read low 0.986 | locus YHR030C, strain SLT2, active compounds read low 1.03 | locus YHR079C, strain IRE1, active compounds read low 1.04 | locus YHR142W, strain chs7, active compounds read low 0.971 | locus YJL092W, strain hpr5, active compounds read low 0.977 | locus YJL095W, strain BCK1 (second series), active compounds read low 0.981 | locus YJL095W, strain BCK1, active compounds read low 1.02 | locus YJL115W, strain asf1, active compounds read low 0.966 | locus YJL129C, strain trk1, active compounds read low 0.977 | locus YJL154C, strain vps35, active compounds read low 0.985 | locus YJL164C, strain tpk1, active compounds read low 0.967 | locus YJL166W, strain qcr8, active compounds read low 0.997 | locus YJL187C, strain SWE1, active compounds read low 1 | locus YJR066W, strain TOR1, active compounds read low 0.993 | locus YKL160W, strain elf1, active compounds read low 0.973 | locus YKR026C, strain gcn3, active compounds read low 0.991 | locus YKR091W, strain srl3, active compounds read low 0.978 | locus YLL001W, strain dnm1, active compounds read low 0.953 | locus YLL026W, active compounds read low 0.987 | locus YLL041C, strain sdh2, active compounds read low 0.979 | locus YLR027C, strain aat2, active compounds read low 0.991 | locus YLR113W, strain HOG1, active compounds read low 1.03 | locus YLR221C, strain rsa3, active compounds read low 1.02 | locus YLR258W, strain gsy2, active compounds read low 0.985 | locus YLR262C, strain YPT6 (second series), active compounds read low 1.05 | locus YLR320W, strain mms22, active compounds read low 1.02 | locus YLR342W, strain FKS1, active compounds read low 0.986 | locus YLR357W, strain rsc2, active compounds read low 0.966 | locus YLR370C, strain arc18, active compounds read low 0.983 | locus YLR384C, strain iki3, active compounds read low 0.982 | locus YML120C, strain ndi1, active compounds read low 0.985 | locus YMR058W, strain fet3, active compounds read low 0.979 | locus YMR125W, strain sto1, active compounds read low 0.979 | locus YMR129W, active compounds read low 0.997 | locus YMR205C, strain PFK2, active compounds read low 0.965 | locus YMR231W, strain pep5, active compounds read low 0.977 | locus YNL071W, strain lat1, active compounds read low 0.991 | locus YNL183C, strain NPR1, active compounds read low 0.997 | locus YNL209W, strain ssb2, active compounds read low 0.993 | locus YNL248C, strain rpa49, active compounds read low 0.959 | locus YNL322C, strain KRE1 (second series), active compounds read low 0.991 | locus YNR049C, strain mso1, active compounds read low 0.986 | locus YOR001W, strain rrp6, active compounds read low 0.979 | locus YOR070C, strain gyp1, active compounds read low 0.983 | locus YOR080W, strain dia2, active compounds read low 1 | locus YOR083W, strain WHI5, active compounds read low 0.982 | locus YOR106W, strain vam3, active compounds read low 0.958 | locus YOR231W, strain MKK1, active compounds read low 1.03 | locus YOR265W, strain rbl2, active compounds read low 0.987 | locus YOR270C, strain vph1, active compounds read low 0.94 | locus YOR290C, strain snf2, active compounds read low 0.952 | locus YPL051W, strain arl3, active compounds read low 1.03 | locus YPL078C, strain atp4, active compounds read low 0.949 | locus YPL106C, strain sse1, active compounds read low 0.99 | locus YPL240C, strain hsp82, active compounds read low 0.994 | locus YPL256C, strain CLN2, active compounds read low 1.02
